# LANA-H2A inh = blocks KSHV LANA binding to histone H2A/H2B; cell-free LANA-H2A/H2B peptide, fluorescence polarization; inhibition, % (concentration not given with the values); AID 2629; 320,000 compounds, 0.6% hits; Q9QR71; in the data active = inhibition mostly above about 10%, no sharp cut-off; inactive = mostly below about 6.7%
# Target sequence (Q9QR71 whole entry, looked up): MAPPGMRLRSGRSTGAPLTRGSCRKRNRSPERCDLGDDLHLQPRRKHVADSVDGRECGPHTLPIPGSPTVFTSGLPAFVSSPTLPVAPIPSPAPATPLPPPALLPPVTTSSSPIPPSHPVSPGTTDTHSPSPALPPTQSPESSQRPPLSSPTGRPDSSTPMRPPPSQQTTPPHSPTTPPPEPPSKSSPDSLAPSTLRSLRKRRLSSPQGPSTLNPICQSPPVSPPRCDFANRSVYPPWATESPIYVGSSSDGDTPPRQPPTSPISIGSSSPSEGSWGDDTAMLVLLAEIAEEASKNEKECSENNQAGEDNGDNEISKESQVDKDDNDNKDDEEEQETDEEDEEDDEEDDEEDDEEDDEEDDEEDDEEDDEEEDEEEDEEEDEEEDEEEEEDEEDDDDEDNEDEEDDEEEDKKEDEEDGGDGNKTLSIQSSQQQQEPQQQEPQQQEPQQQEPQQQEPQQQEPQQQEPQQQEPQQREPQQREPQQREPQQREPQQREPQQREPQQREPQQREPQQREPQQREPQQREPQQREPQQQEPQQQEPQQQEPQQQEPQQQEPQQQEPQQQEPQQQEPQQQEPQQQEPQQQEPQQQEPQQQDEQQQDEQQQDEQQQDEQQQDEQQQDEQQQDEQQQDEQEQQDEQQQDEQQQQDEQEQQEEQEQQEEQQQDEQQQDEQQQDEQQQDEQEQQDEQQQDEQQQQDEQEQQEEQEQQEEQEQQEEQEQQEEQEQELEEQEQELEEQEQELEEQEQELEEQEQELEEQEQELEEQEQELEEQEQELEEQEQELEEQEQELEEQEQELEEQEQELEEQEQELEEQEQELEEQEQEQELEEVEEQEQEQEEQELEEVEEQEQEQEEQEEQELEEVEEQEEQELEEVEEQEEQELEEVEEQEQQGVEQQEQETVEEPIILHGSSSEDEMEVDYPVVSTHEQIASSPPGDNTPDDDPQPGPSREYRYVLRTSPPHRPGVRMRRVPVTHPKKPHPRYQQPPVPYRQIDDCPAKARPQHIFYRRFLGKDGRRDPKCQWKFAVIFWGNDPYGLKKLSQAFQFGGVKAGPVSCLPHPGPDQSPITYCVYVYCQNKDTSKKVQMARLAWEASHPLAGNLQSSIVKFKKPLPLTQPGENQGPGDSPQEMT
# Fh CTSL1 inh = cathepsin L1 inhibition, PFM18AAP counter-screen | recombinant F. hepatica cathepsin L1, Z-Leu-Arg-MCA fluorescence | inhibition, % at 5.96 µM | 300,000 compounds, 0.49% hits;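 active = inhibition above the mean of all tested compounds plus 3 SD, set per screening campaign, cut at about 17% in these data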
# m5-HT2A agonist = mouse HTR2A agonism via beta-arrestin recruitment; AID 624169; P35363; 360,000 compounds, 0.66% hits; CHO-K1 mHTR2A beta-arrestin complementation, luminescence; percent of 30 µM serotonin response; activation, % at 7.6 µM;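 active = activation above a run cutoff, the mean activation of all tested compounds plus 3 SD, cut at about 14% in these data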
# HDAC3 inhib = human HDAC3 inhibition. recombinant HDAC3, fluorogenic peptide/trypsin coupled, fluorescence. inhibition, % at 8.3 µM. 320,000 compounds, 0.15% hits. AID 2718. O15379; in the data active = inhibition above about 26%, passing the limit was not always enough
# MOR ag counter = OPRM1 agonism in mouse HTR2A counterscreen. shares compounds with m5-HT2A agonist. U2OS OPRM1 beta-arrestin PathHunter, luminescence; DMSO 0%, DAMGO 9.3 µM 100%. activation, % at 9.3 µM. 2,300 compounds, 5.3% hits;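 active = mean activation above the mean of DMSO-only wells plus 3 SD, cut at about 0.5% in these data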
# HTR2A ag conf = mouse HTR2A agonism confirmed; AID 624381; CHO-K1 PathHunter beta-arrestin recruitment, luminescence; DMSO 0%, 30 µM serotonin 100%; 2,300 compounds, 19% hits; activation, % at 7.6 µM; shares compounds with m5-HT2A agonist;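 active = mean activation across triplicates above the hit threshold derived in the original primary screen, cut at about 15% in these data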
# Numbers stand for hits; n = inactive; u = inconclusive; x = not tested or not shown; ! = not active in a repeat. Sampled rows, rich in hits. Any-hit rate of the full collection: about 1.7%.
SMILES,LANA-H2A inh,Fh CTSL1 inh,m5-HT2A agonist,HDAC3 inhib,MOR ag counter,HTR2A ag conf
CC1C/C(=N\NC(=S)NCc2ccccc2)CC(C)(C)C1 (configuration not stated),n,n,n,n,x,x
O=C(CN1C(=O)NC(c2ccccc2)(c2ccccc2)C1=O)NCc1ccco1,n,x,15.2,n,n,n
Cc1cc(C)n(-c2nnc(C)n2/N=C/c2ccccc2O)n1,n,n,n,n,x,x
COc1ccc(C2=CC(c3cc(OC)c(OC)c(OC)c3)NC(=S)N2)cc1 (configuration not stated),20,n,n,n,x,x
O=C(O)c1nnn(-c2cc(C(F)(F)F)cc(C(F)(F)F)c2)c1-c1ccccc1,n,45.5,n,n,x,x
Cc1ccc(OCCNC(=O)CNC(=O)c2ccc(Cl)c([N+](=O)[O-])c2)cc1,n,x,n,n,x,x
CC(C)Cn1c(N)c(C(=O)CSc2n[nH]c(N)n2)c(=O)n(C)c1=O,n,x,25,n,n,n
CCCOc1ccc(C(=O)N(Cc2cccs2)C2CCS(=O)(=O)C2)cc1 (configuration not stated),n,n,n,n,x,x
CCOC(=O)c1[nH]cnc1C(=O)N1CCN(C(=O)OC(C)(C)C)CC1,n,x,18,n,n,n
CCc1nc2ccc(C(=O)Nc3ccc(C(=O)N(C)C)cc3)cn2c1N(C)CCCc1ccccc1,x,x,n,x,x,x
CCCCc1ccc(NC(=O)CSc2nc3ncccc3[nH]2)cc1,n,n,n,n,x,x
O=C(CCN1N=C(c2ccccc2)CCC1=O)NC1CCCC1,n,n,19.1,n,n,n
COc1cc(OC)cc(C(=O)NNC(=O)CNC(=O)c2cccs2)c1,n,x,n,n,x,x
C=C(C)c1cccc(C(C)(C)NC(=O)Nc2ccc(OC)nc2)c1,n,n,45,n,n,16
COc1ccc(NC(=O)CN2C(=O)NC3(CCCCC3C)C2=O)cc1S(=O)(=O)N1CCOCC1 (configuration not stated),n,x,n,n,x,x
CCOc1ccccc1CN1CCNC(=O)C1CC(=O)NCCN1CCOC1=O (configuration not stated),n,n,15.0,n,n,n
CC(C)(C)C(=O)Nc1ccc(C(=O)N/N=C/c2ccccc2OC(=O)c2ccc(Cl)cc2)cc1,n,n,n,n,x,x
Cc1cc(-c2cccs2)c2c(n1)sc1c(=O)[nH]c(=O)[nH]c12,n,n,17.0,n,n,n
Cc1noc(C)c1COC(=O)c1cc(S(=O)(=O)N2CCOCC2)ccc1Cl,n,x,n,n,x,x
CCOC(=O)C1C(=O)NC(c2ccccc2)=NC1c1ccc(Cl)cc1 (configuration not stated),n,n,n,n,x,x
Oc1ccc(C2CNCCc3c2cc(O)c(O)c3Cl)cc1 (configuration not stated),n,n,34!,n,n,145
C[N+](C)(CCOc1ccccc1)Cc1ccccc1,x,x,35,x,1.6,n
O=C(O)CCNC(=O)CCCn1nnc2ccccc2c1=O,92,n,n,n,x,x
Cc1cccc(N2C(=O)C(Oc3ccc(Cl)cc3Cl)C2C(=O)O)c1C (configuration not stated),n,n,n,n,x,x
Nc1ncnc2[nH]c(=S)[nH]c12,x,x,17.3,x,n,n
SMILES,LANA-H2A inh,Fh CTSL1 inh,m5-HT2A agonist,HDAC3 inhib,MOR ag counter,HTR2A ag conf
Cn1c(NCc2ccccc2Cl)nc2ccccc21,n,n,19.8,n,n,n
CCOc1ccc(NC(=O)CC2SC(=O)N(c3ccccc3)C2=O)cc1 (configuration not stated),n,n,n,40,x,x
COc1cc(-c2nnn(CC(=O)N3CCOCC3)n2)cc(OC)c1OC,n,30,n,n,x,x
O=P(Nc1ccccc1)(Nc1ccccc1)c1ccccc1,x,x,15,x,n,n
CCCCN(CCCC)CCNC(=O)c1cn(CC)c2ccc(S(=O)(=O)N3CCCC3)cc2c1=O,n,n,n,n,x,x
O=C(CSC1=NS(=O)(=O)c2cc(F)ccc2N1)Nc1cccc(F)c1,n,n,n,n,x,x
CCc1ccc(C2NC(=S)NC3=C2C(=O)N(c2ccccc2OC)C(c2ccc(CC)cc2)N3)cc1 (configuration not stated),n,n,37.4,u,n,n
CCN(CC(=O)NCc1ccc(F)cc1)C(=O)c1cccnc1SC,n,n,15.4,n,n,n
O=C(COc1ccccc1C(=O)O)Nc1cccc2ccccc12,n,x,16,n,n,n
Cc1cc(Cl)ccc1NC(=O)COC(=O)CCNS(=O)(=O)c1ccccc1,n,x,n,n,x,x
CC(C)Cn1c(CCCNC(=O)c2ccc(F)cc2)nc2ccccc21,11.0,n,n,n,x,x
COc1ccc(NC(=O)C2CCN(S(=O)(=O)c3cccc4cccnc34)CC2)cc1OC,n,n,16.9,n,n,n
CS(=O)(=O)c1ccc(C(=O)NNC(=O)c2ccccc2-n2cccc2)cc1,n,x,n,n,x,x
Cn1ccsc1=NC(=O)c1ccccc1OC(F)F,n,n,n,n,x,x
CC(=O)NC(CC(C)C)C(=O)O (configuration not stated),x,x,n,x,x,x
CC1=NN(C(=O)CSCc2ccccc2)C(O)(c2ccc(Cl)cc2)C1 (configuration not stated),n,n,n,n,x,x
O=C1C(Cl)=C(NCc2ccco2)C(=O)c2ccccc21,x,x,n,x,x,x
Cc1ccccc1OCC(=O)Nc1cccc(S(=O)(=O)NC2=NCCC2)c1,n,x,15.7,n,n,n
Cc1cc(O)ccc1C1(c2ccc(O)cc2C)OC(=O)c2ccccc21,n,n,n,n,x,x
CCOc1cc(C2C(C(C)=O)=C(C)Nc3ncnn32)ccc1O (configuration not stated),n,n,14.6,n,n,n
NC(=O)c1cc(S(=O)(=O)N2CCN(c3cccc(Cl)c3)CC2)cs1,n,n,14.6,n,n,n
O=C(CNC(=O)c1ccc(Oc2ccccc2)cc1)OC1CCCCC1=O (configuration not stated),n,19,n,n,x,x
COc1ccc(CSc2nnc(C)n2N)cc1Br,n,n,n,u,x,x
COc1cc2c(cc1OC)C(C1C(=O)CCCC1=O)N(C(=O)CCl)CC2 (configuration not stated),n,n,n,n,x,x
Cc1ccc(C(C)C)c(OCC(=O)OCC(=O)NC2CC2)c1,n,x,26,n,n,n
SMILES,LANA-H2A inh,Fh CTSL1 inh,m5-HT2A agonist,HDAC3 inhib,MOR ag counter,HTR2A ag conf
CSc1cccc(NS(=O)(=O)c2cn(C)cn2)c1,n,n,16.7,n,n,n
CC(C)=CC(=O)O[C@@H]1Cc2cc3ccc(=O)oc3cc2OC1(C)C,n,x,n,n,x,x
CN[C@H]1CCc2cc(OC)c(OC)c(OC)c2-c2ccc(N(C)CC(OC)OC)c(=O)cc21,n,n,n,n,x,x
ON=C(CCc1ccccc1)CCc1ccccc1,x,x,n,x,x,x
Cc1ccccc1NC(=O)Cc1nc(COC(=O)C(C)C)cs1,n,n,n,n,x,x
CCC(C)(C)NC(=O)CN(C(=O)C(=O)Nc1ccc2c(c1)OCCO2)N1CCOCC1,n,n,16.1,n,n,n
C(=C\c1ccccc1)/CN1CCN(C(c2nnnn2-c2ccc3c(c2)OCCO3)C2CC2)CC1 (configuration not stated),x,x,14.8,x,n,51.2

# Source: PubChem BioAssay
